Read-out in test [1]: Tumor necrosis factor receptor superfamily member 6 (Homo sapiens) (UniProt P25445)
The experiment in a line: LTEA_HepaRG_FAS: Life Technologies and Expression Analysis (LTEA) Assay for Fas cell surface death receptor (FAS) using HepaRG (AID 2283447). As to conditions: mRNA level, 48 h; actives raise or lower the signal. In a few lines:
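FAS transcript level was measured by TaqMan qRT-PCR against three housekeeping genes after 48 h chemical exposure. Cells were HepaRG, 0.5% DMSO vehicle, with a top concentration of 100 uM and half-log dilutions over eight points, in duplicate.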

Read-out in test [2]: Fatty acid synthase (Homo sapiens) (UniProt P49327)
The experiment in a line: LTEA_HepaRG_FASN: Life Technologies and Expression Analysis (LTEA) Assay for Fatty Acid Synthase (FASN) using HepaRG (AID 2283448).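 On AC50: differentiated human HepaRG liver cells in serum-free induction medium.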 The note with it: mRNA level, 48 h; actives raise or lower the signal. In a few lines: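 Cells were plated, cultured 48 h, switched to serum-free induction medium, then dosed in duplicate (max 100 uM, half-log dilutions, 0.5% DMSO) for 48 h. RNA was then isolated and FASN quantified by qRT-PCR.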

Read-out in test [3]: Cyclin D2 (CCND2), CCND2 (gene 894)
The experiment in a line: LTEA_HepaRG_CCND2: Life Technologies and Expression Analysis (LTEA) Assay for Cyclin D2 (CCND2) using HepaRG (AID 2283449). The note with it: mRNA level, 48 h; actives raise or lower the signal. The gist of the method: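 CCND2 transcript levels, quantified by qRT-PCR and normalised to three housekeeping genes, were fitted bidirectionally against 0.5% DMSO. HepaRG cultures were dosed 48 h in duplicate with an 8-point half-log series up to 100 uM.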

Read-out in test [4]: Cyclin Dependent Kinase Inhibitor 1A (CDKN1A), CDKN1A (gene 1026)
As to the kind of experiment: LTEA_HepaRG_CDKN1A: Life Technologies and Expression Analysis (LTEA) Assay for Cyclin Dependent Kinase Inhibitor 1A (CDKN1A) using HepaRG (AID 2283450). The note with it: mRNA level, 48 h; actives raise or lower the signal. The gist of the method:
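Read-out is CDKN1A mRNA by TaqMan qRT-PCR, normalized to three housekeeping genes and fitted in both directions against the DMSO baseline. Human HepaRG cells were treated 48 h with test chemicals up to 100 uM in half-log steps, 0.5% DMSO.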

Read-out in test [5]: Cyclin D1 (CCND1), CCND1 (gene 595)
As to the kind of experiment: LTEA_HepaRG_CCND1: Life Technologies and Expression Analysis (LTEA) Assay for Cyclin D1 (CCND1) using HepaRG (AID 2283451).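 On AC50: differentiated human HepaRG liver cells in serum-free induction medium; TaqMan qRT-PCR transcript level normalised to ACTB GAPDH and POLR2A housekeeping genes.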 As to conditions: mRNA level, 48 h; actives raise or lower the signal. The gist of the method: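 HepaRG plated 48 h, medium switched to serum-free induction medium, chemicals added in duplicate (top 100 uM, half-log steps, 0.5% DMSO) for 48 h, cells lysed, RNA measured by TaqMan qRT-PCR.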

Read-out in test [6]: catalase (CAT), CAT (gene 847)
The experiment in a line: LTEA_HepaRG_CAT: Life Technologies and Expression Analysis (LTEA) Assay for catalase (CAT) using HepaRG (AID 2283452). As to conditions: mRNA level, 48 h; actives raise or lower the signal. The gist of the method:
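Expression of CAT was quantified by TaqMan qRT-PCR with ACTB/GAPDH/POLR2A normalization after 48 h chemical exposure of HepaRG. Eight-point half-log series, top 100 uM, in 0.5% DMSO; gain or loss fitted against vehicle.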

Read-out in test [7]: flavin-containing dimethylaniline monooxygenases 3 (FMO3), FMO3 (gene 2328)
The experiment in a line: LTEA_HepaRG_FMO3: Life Technologies and Expression Analysis (LTEA) Assay for flavin-containing dimethylaniline monooxygenases 3 (FMO3) using HepaRG (AID 2283453).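 On AC50: differentiated human HepaRG liver cells in serum-free induction medium.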 The note with it: mRNA level, 48 h; actives raise or lower the signal. In a few lines:
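FMO3 transcript quantified by TaqMan qRT-PCR against three housekeeping genes after 48 h chemical exposure of HepaRG cells. Eight-point half-log series, top 100 uM, 0.5% DMSO vehicle; phenobarbital 1mM induction control; up- or down-regulation fitted.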

Read-out in test [8]: Cytochrome P450 (CYP1A1), CYP1A1 (gene 1543)
As to the kind of experiment: LTEA_HepaRG_CYP1A1: Life Technologies and Expression Analysis (LTEA) Assay for Cytochrome P450 (CYP1A1) using HepaRG (AID 2283454). The note with it: mRNA level, 48 h; actives raise or lower the signal. The gist of the method:
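HepaRG, 48 h post-plating switched to serum-free induction medium; 8-pt conc-response (top 100 uM, half-log, 0.5% DMSO), duplicates, 48 h. Lysis in RLT, TaqMan qRT-PCR for CYP1A1; gain or loss vs DMSO.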

Read-out in test [9]: CFLAR gene, CFLAR (gene 8837)
The experiment in a line: LTEA_HepaRG_CFLAR: Life Technologies and Expression Analysis (LTEA) Assay for CFLAR gene using HepaRG (AID 2283455). As to conditions: mRNA level, 48 h; actives raise or lower the signal. The gist of the method:
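Transcript level by qRT-PCR (normalized to ACTB, GAPDH and POLR2A) after 48 h chemical exposure of HepaRG cells, top concentration 100 uM with half-log steps, 0.5% DMSO vehicle, duplicates; fitted bidirectionally against DMSO baseline.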

Read-out in test [10]: Forkhead box O1 (FOXO1), FOXO1 (gene 2308)
As to the kind of experiment: LTEA_HepaRG_FOXO1: Life Technologies and Expression Analysis (LTEA) Assay for Forkhead box O1 (FOXO1) using HepaRG (AID 2283456). As to conditions: mRNA level, 48 h; actives raise or lower the signal. In a few lines: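 FOXO1 transcript quantified by qRT-PCR after 48 h chemical exposure (top 100 uM, half-log steps, 0.5% DMSO) of HepaRG cells, housekeeping-normalized (ACTB/GAPDH/POLR2A). Changes fitted in both directions relative to vehicle.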

Read-out in test [11]: growth arrest and DNA damage 45 (GADD45A), GADD45A (gene 1647)
The experiment in a line: LTEA_HepaRG_GADD45A: Life Technologies and Expression Analysis (LTEA) Assay for growth arrest and DNA damage 45 (GADD45A) using HepaRG (AID 2283458). The note with it: mRNA level, 48 h; actives raise or lower the signal. The gist of the method: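 Transcript induction or loss, quantified by TaqMan qRT-PCR against three housekeeping genes, is the read-out. HepaRG cells received chemicals for 48 h across eight half-log concentrations from 100 uM in 0.5% DMSO; gain and loss fitted relative to DMSO.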

Read-out in test [12]: Forkhead box O3 (FOXO3), FOXO3 (gene 2309)
As to the kind of experiment: LTEA_HepaRG_FOXO3: Life Technologies and Expression Analysis (LTEA) Assay for Forkhead box O3 (FOXO3) using HepaRG (AID 2283459). As to conditions: mRNA level, 48 h; actives raise or lower the signal. In a few lines:
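FOXO3 transcript measured by qRT-PCR (normalized to ACTB, GAPDH, POLR2A) after 48 h exposure of HepaRG cells in serum-free induction medium. Duplicates, eight half-log concentrations up to 100 uM, 0.5% DMSO; gain or loss fitted against DMSO.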

Read-out in test [13]: ABC Transporter (ABCB1), ABCB1 (gene 5243)
As to the kind of experiment: LTEA_HepaRG_ABCB1: Life Technologies and Expression Analysis (LTEA) Assay for ABC Transporter (ABCB1) using HepaRG (AID 2283460). The note with it: mRNA level, 48 h; actives raise or lower the signal. The gist of the method: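 ABCB1 transcript level measured by TaqMan qRT-PCR against three housekeeping genes after 48 h chemical exposure of differentiated HepaRG cells. Top concentration 100 uM, half-log steps, eight points, 0.5% DMSO vehicle; bidirectional fit relative to DMSO.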

Read-out in test [14]: growth arrest and DNA damage 45 (GADD45B), GADD45B (gene 4616)
The experiment in a line: LTEA_HepaRG_GADD45B: Life Technologies and Expression Analysis (LTEA) Assay for growth arrest and DNA damage 45 (GADD45B) using HepaRG (AID 2283461). The note with it: mRNA level, 48 h; actives raise or lower the signal. In a few lines: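 HepaRG, ~100,000 cells/well, 48 h plating; serum-free induction medium; cpd 100 uM top, half-log x8, 0.5% DMSO, duplicate, 48 h; lysis in RLT, RNA isolation, qRT-PCR; norm ACTB/GAPDH/POLR2A; bidirectional fit vs DMSO.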

Read-out in test [15]: ABC Transporter (ABCC3), ABCC3 (gene 8714)
The experiment in a line: LTEA_HepaRG_ABCC3: Life Technologies and Expression Analysis (LTEA) Assay for ABC Transporter (ABCC3) using HepaRG (AID 2283462). As to conditions: mRNA level, 48 h; actives raise or lower the signal. In a few lines:
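Human HepaRG, 48 h dosing, 8-pt half-log series from 100 uM, 0.5% DMSO vehicle, duplicates. ABCC3 mRNA by TaqMan qRT-PCR, housekeeping-normalized; bidirectional curve fit vs DMSO.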

Read-out in test [16]: ABC Transporter (ABCB11), ABCB11 (gene 8647)
As to the kind of experiment: LTEA_HepaRG_ABCB11: Life Technologies and Expression Analysis (LTEA) Assay for ABC Transporter (ABCB11) using HepaRG (AID 2283463). As to conditions: mRNA level, 48 h; actives raise or lower the signal. In a few lines:
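ABCB11 transcript levels quantified by TaqMan qRT-PCR against three housekeeping genes after 48 h chemical exposure of HepaRG cultures. Concentrations up to 100 uM in half-log steps, 0.5% DMSO vehicle; both induction and suppression scored.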

Read-out in test [17]: ABC Transporter (ABCC2), ABCC2 (gene 1244)
As to the kind of experiment: LTEA_HepaRG_ABCC2: Life Technologies and Expression Analysis (LTEA) Assay for ABC Transporter (ABCC2) using HepaRG (AID 2283464). The note with it: mRNA level, 48 h; actives raise or lower the signal. The gist of the method:
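HepaRG, 48 h post-plating; serum-free induction medium; cpd 8-pt, 100 uM top, half-log, 0.5% DMSO, duplicate, 48 h. Readout: ABCC2 mRNA by qRT-PCR, norm. ACTB/GAPDH/POLR2A. Bidirectional fit vs DMSO baseline.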

Read-out in test [18]: Broad substrate specificity ATP-binding cassette transporter ABCG2 (Homo sapiens) (UniProt Q9UNQ0)
As to the kind of experiment: LTEA_HepaRG_ABCG2: Life Technologies and Expression Analysis (LTEA) Assay for ABC Transporter (ABCG2) using HepaRG (AID 2283465). As to conditions: mRNA level, 48 h; actives raise or lower the signal. In a few lines:
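ABCG2 transcript was quantified by TaqMan qRT-PCR against three housekeeping genes in HepaRG cells. Cells were treated in duplicate for 48 h across an 8-point half-log series up to 100 uM, with 0.5% DMSO vehicle. Gain or loss versus DMSO was fit.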

Test [19] in a line: CEETOX_H295R_PROG: CeeTox H295R High-throughput Steroidogenesis Assay for Progesterone (PROG) (AID 2283442).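 On AC50: human H295R adrenal cells primed with 10 µM forskolin before dosing; progesterone secreted into medium by H295R cells measured by HPLC-MS/MS.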 As to conditions: actives raise or lower the signal. The gist of the method: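 Steps: seed H295R cells and let them adhere overnight; prime 48 h with 10 uM forskolin; dose with compound in DMSO at 0.1% final for 48 h; extract medium steroids with MTBE; measure progesterone by LC-MS/MS. MTT viability was run in the same wells.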

Test [20] is described as follows: CEETOX_H295R_TESTO: CeeTox H295R High-throughput Steroidogenesis Assay for Testosterone (TESTO) (AID 2283457). As to conditions: actives raise or lower the signal. In a few lines:
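H295R, passage ≤10, 48 h dosing; media extracted with MTBE → HPLC-MS/MS for testosterone; 7-pt standard curve sets LLOQ/ULOQ; bidirectional fit vs DMSO; MTT viability same wells.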

The source made the active and inactive calls. How the source made its calls: active means hit-call score of the fitted dose curve at least 0.9, where 1 is the maximum; inactive means score below 0.9.

Sequence of Fatty acid synthase (Homo sapiens) (P49327 whole entry, looked up): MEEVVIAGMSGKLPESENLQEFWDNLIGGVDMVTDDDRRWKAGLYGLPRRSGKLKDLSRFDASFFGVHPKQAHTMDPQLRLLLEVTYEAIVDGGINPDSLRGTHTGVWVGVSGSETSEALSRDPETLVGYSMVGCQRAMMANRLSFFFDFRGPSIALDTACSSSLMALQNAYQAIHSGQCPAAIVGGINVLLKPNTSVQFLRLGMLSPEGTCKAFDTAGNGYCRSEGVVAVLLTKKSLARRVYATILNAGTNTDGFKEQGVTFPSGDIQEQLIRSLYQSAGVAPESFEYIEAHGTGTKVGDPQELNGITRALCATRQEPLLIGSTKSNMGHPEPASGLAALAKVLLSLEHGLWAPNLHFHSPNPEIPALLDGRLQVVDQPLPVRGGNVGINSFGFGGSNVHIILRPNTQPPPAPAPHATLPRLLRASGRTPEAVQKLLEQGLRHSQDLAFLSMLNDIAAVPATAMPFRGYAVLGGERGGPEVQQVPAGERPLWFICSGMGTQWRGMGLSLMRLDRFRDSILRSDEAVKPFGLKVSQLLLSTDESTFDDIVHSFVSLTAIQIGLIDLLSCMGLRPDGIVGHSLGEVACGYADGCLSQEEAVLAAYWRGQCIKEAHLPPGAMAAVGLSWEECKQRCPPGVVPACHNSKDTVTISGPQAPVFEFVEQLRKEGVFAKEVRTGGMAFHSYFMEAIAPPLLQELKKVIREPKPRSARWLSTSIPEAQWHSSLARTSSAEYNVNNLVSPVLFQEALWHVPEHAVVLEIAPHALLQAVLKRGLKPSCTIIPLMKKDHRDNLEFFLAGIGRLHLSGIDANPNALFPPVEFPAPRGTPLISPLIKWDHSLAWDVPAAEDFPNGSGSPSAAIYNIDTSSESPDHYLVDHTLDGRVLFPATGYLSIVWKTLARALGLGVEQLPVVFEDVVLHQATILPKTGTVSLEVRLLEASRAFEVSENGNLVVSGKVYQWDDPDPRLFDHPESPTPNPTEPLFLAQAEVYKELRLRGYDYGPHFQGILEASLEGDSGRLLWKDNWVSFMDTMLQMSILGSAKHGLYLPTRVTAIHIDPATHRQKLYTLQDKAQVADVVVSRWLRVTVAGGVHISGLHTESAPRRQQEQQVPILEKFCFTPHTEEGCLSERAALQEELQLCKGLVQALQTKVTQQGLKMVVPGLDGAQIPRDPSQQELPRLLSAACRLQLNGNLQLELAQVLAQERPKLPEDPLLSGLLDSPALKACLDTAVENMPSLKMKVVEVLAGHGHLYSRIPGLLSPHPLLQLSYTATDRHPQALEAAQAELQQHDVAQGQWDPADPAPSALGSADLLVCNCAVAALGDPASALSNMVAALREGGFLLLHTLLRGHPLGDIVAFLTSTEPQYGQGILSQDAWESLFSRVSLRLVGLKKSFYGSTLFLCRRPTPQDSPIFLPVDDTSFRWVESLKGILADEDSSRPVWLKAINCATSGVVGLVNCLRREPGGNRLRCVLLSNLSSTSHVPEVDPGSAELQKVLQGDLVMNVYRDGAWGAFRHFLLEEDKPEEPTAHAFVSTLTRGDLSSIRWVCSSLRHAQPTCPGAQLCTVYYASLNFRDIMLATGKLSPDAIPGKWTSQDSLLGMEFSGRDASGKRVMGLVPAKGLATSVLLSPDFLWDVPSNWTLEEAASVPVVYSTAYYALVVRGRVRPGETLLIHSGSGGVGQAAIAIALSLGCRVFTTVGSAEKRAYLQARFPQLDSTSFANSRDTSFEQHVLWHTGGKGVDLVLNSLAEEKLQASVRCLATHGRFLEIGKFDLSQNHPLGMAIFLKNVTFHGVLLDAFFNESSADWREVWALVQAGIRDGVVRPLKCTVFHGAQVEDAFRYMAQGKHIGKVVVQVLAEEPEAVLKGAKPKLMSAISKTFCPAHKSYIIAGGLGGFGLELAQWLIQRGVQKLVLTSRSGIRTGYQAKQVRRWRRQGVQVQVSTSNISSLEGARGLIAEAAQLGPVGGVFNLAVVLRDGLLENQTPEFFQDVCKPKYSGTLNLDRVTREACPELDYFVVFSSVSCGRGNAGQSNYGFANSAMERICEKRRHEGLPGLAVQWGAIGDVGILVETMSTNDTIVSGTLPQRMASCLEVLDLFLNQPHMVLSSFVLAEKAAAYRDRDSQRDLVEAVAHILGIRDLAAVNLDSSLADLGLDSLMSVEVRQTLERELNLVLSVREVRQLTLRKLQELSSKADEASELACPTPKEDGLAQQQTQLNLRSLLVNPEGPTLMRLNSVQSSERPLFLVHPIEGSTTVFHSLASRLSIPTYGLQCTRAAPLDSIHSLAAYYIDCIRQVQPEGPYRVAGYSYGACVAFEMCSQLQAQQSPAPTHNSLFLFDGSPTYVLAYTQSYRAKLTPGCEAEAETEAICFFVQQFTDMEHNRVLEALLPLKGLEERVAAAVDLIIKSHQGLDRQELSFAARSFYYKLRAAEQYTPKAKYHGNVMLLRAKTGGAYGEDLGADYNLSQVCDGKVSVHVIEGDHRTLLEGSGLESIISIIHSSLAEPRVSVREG
Sequence of Broad substrate specificity ATP-binding cassette transporter ABCG2 (Homo sapiens) (Q9UNQ0 whole entry, looked up): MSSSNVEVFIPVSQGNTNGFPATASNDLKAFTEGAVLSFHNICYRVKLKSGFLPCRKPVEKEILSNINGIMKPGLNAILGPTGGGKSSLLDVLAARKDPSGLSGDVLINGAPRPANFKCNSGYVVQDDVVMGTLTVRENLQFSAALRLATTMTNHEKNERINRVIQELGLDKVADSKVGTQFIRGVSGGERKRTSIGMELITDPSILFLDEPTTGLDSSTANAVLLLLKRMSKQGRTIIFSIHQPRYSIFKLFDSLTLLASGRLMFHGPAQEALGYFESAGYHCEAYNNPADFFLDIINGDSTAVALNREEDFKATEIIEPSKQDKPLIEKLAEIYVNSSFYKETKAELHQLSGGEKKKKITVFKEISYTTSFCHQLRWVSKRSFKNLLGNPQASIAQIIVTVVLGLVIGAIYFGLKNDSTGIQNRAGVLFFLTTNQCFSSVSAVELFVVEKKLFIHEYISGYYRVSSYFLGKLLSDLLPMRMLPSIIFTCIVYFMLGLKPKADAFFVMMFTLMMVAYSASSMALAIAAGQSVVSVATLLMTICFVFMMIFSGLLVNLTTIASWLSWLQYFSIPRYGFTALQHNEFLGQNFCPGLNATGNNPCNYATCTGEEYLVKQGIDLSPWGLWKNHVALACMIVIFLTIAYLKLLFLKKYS

Broadly, the AC50 is the concentration at which the activity in the assay is half-maximal. Take `CCNc1cccc(C)c1`: the outcome in test [1], in test [2], in test [3], in [4], in test [5] and in test [6] was inactive. Also, the compound was classed as inactive in test [7], in [9], in test [10], in [11], in [12] and in test [13]. In addition, the compound was called inactive in test [14], in test [15], in [16], in test [17] and in [18]. Besides, the AC50 in test [8] was 50 µM (active).
As for `Cc1cc(NC(=O)C(=O)O)cc(C)c1Oc1ccc(O)c2c1CCC2`, the AC50 in test [19] is 43.2 µM (active); in [6] it was 0.303 µM (active); in test [8] it was 0.0026 µM (active). The result in test [1], in test [2], in test [4], in test [7], in test [9] and in test [10] was inactive. The compound was called inactive in test [20], in [11], in [12], in [13], in [14] and in test [15]. In addition, the outcome in test [18] was inactive.
With `Cc1ccc(Cl)cc1`, the result in test [1], in [2], in [3], in test [4], in [5] and in test [6] was inactive. In addition, the result in test [7], in test [8], in [9], in [10], in test [11] and in test [13] was inactive. Moreover, the call in test [14], in test [15], in test [16], in [17] and in [18] was inactive.
With `COc1ccc(S(=O)(=O)N2C(=O)[C@@](c3ccccc3OC)(N3C[C@H](O)C[C@H]3C(=O)N(C)C)c3cc(Cl)ccc32)c(OC)c1`, the compound was called inactive in test [19], in test [1], in test [3], in test [8], in [20] and in test [13]. Further, the outcome in test [14] was inactive. Also, the AC50 in [2] is 22.7 µM (active); in [4], 84.9 µM (active); in test [5] it was 85.5 µM (active); in [6], 23.7 µM (active); in [7], 43.3 µM (active); in test [10] it was 35.9 µM (active). For the same compound, the half-maximal activity concentration (AC50) in test [11] is 87.9 µM (active); in test [15] it was 50 µM (active); in test [18], 11.7 µM (active).

Source of the values: PubChem BioAssay (EPA / NIEHS).
